For 15 compounds, outcome and AC50 results are on record in PubChem BioAssay (EPA / NIEHS).

Experiment [1] deals with Estrogen-related receptor gamma (Homo sapiens) (UniProt P62508). Nature of the experiment: ATG_ERRg_TRANS: Attagene TRANS-FACTORIAL HepG2 Assay for human Estrogen-Related Receptor gamma (ERRg) (AID 2282977).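 Note: hits increase reporter signal over DMSO so potencies reflect activators.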 The following applies: HepG2 Attagene TRANS reporter, ERRg transactivation. The gist of the method: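 HepG2 cells transiently transfected with multiplexed GAL4-UAS reporter units driven by chimeric NR-Gal4 proteins; 24 h exposure. Reporter mRNA quantified by RT-PCR, fluorescent labelling, HpaI digestion and capillary electrophoresis; gain of signal vs DMSO.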

Experiment [2] has as its target Bile acid receptor (Homo sapiens) (UniProt Q96RI1). The experiment is described as follows: ATG_FXR_TRANS: Attagene TRANS-FACTORIAL HepG2 Assay for Farnesoid X Receptor (FXR) (AID 2282979).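 Note: hits raise reporter mRNA above DMSO so AC50 marks FXR activation.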 The following applies: HepG2 Attagene TRANS FXR-GAL4 reporter transcription. The gist of the method: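 HepG2 cells were transiently transfected with GAL4-UAS reporters driven by chimeric NR-Gal4 proteins and dosed for 24 h. Reporter mRNA was quantified by RT-PCR, fluorescent labelling, HpaI digestion and capillary electrophoresis, with gain of signal scored versus DMSO.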

Experiment [3] deals with Oxysterols receptor LXR-alpha (Homo sapiens) (UniProt Q13133). Nature of the experiment: ATG_LXRa_TRANS: Attagene TRANS-FACTORIAL HepG2 Assay for human Liver X Receptor alpha (LXRa) (AID 2282980). The following applies: HepG2 Attagene TRANS reporter, LXRa transactivation. In outline: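 HepG2 cells transiently transfected with GAL4-UAS reporter units for chimeric NR-Gal4 proteins, exposed to chemicals for 24 h. Reporter mRNA quantified by RT-PCR and capillary electrophoresis; gain of signal fitted relative to DMSO.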

In experiment [4] the target is Hepatocyte nuclear factor 4-alpha (Homo sapiens) (UniProt P41235). The experiment is described as follows: ATG_HNF4a_TRANS: Attagene TRANS-FACTORIAL HepG2 Assay for human Hepatocyte Nuclear Factor 4 alpha (HNF4a) (AID 2282982). The following applies: HepG2 HNF4a transactivation reporter, mRNA readout. The gist of the method: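 Readout is fluorescent reporter-transcript fragments resolved by capillary electrophoresis after RT-PCR from HepG2 cells dosed for 24 h. Cells carried transfected GAL4-UAS reporter constructs measuring exogenous NR-GAL4 chimera activity; DMSO served as baseline.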

Experiment [5] can be described thus: ATG_M_06_TRANS: Attagene TRANS-FACTORIAL HepG2 Assay for M06 Transcription Factor (Internal Marker) (AID 2282983). The settings on record: HepG2 Attagene TRANS M06 internal marker reporter. The gist of the method: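 HepG2 cells transiently transfected with GAL4-UAS multiple reporter units, dosed 24 h. Reporter RNA reverse-transcribed, PCR-amplified, 6-FAM-labeled, HpaI-digested and quantified by capillary electrophoresis; this internal-marker signal fitted upward relative to DMSO.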

Experiment [6] deals with Nuclear receptor subfamily 4 group A member 2 (Homo sapiens) (UniProt P43354). The experiment is described as follows: ATG_NURR1_TRANS: Attagene TRANS-FACTORIAL HepG2 Assay for human Nuclear Receptor Related Protein 1 (NURR1) (AID 2282985). The following applies: HepG2 Attagene TRANS reporter, mRNA readout. In outline: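 Transient transfection of HepG2, human liver cells, with multiple GAL4-UAS reporter transcription units. Cells dosed 24 h, RNA isolated, reverse-transcribed, PCR-amplified, FAM-labelled, HpaI-digested, sized by capillary electrophoresis. DMSO served as negative control.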

The target of experiment [7] is Transcriptional activator Myb (Homo sapiens) (UniProt P10242). Nature of the experiment: ATG_Myb_CIS: Attagene CIS-FACTORIAL HepG2 Assay for human Myeloblastosis (Myb) Proto-Oncogene Transcription Factor (AID 2282986; active = hit-call score of the fitted dose curve at least 0.9, where 1 is the maximum; inactive = score below 0.9). The following applies: HepG2 Attagene CIS-FACTORIAL Myb reporter transcription; actives raise or lower the signal. The gist of the method:
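Reporter transcript levels, quantified by fluorescent RT-PCR and capillary electrophoresis, serve as the read-out. Transfected HepG2 cells carrying cis-promoter reporter units are dosed for 24 hours, and curves are fitted bidirectionally against DMSO controls.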

The nature of experiment [8]: ATG_M_32_TRANS: Attagene TRANS-FACTORIAL HepG2 Assay for M32 Transcription Factor (Internal Marker) (AID 2282984). The settings on record: HepG2 Attagene TRANS M32 internal marker reporter. The gist of the method: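 Measures reporter mRNA induction in human HepG2 liver cells after 24 h chemical treatment. Transcripts from transiently transfected GAL4-UAS reporter units are amplified, fluorescently labelled and sized by capillary electrophoresis; gain of signal relative to DMSO.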

For experiment [9], the target named is Glucocorticoid receptor (Homo sapiens) (UniProt P04150). The experiment is described as follows: ATG_GR_TRANS: Attagene TRANS-FACTORIAL HepG2 Assay for human Glucocorticoid Receptor (GR) (AID 2282978).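 Note: activators score as hits since higher reporter transcript over DMSO is fitted.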 The settings on record: HepG2 Attagene TRANS GR reporter, mRNA transcription. The gist of the method: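 Fluorescent capillary-electrophoresis quantitation of reporter mRNA is the readout, taken 24 h after dosing human HepG2 cells carrying transiently transfected GAL4-UAS reporter units activated by chimeric NR-GAL4 fusions; activity scored as induction over DMSO.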

For experiment [10], the target named is Oxysterols receptor LXR-beta (Homo sapiens) (UniProt P55055). Nature of the experiment: ATG_LXRb_TRANS: Attagene TRANS-FACTORIAL HepG2 Assay for human Liver X Receptor beta (LXRb) (AID 2282981). The settings on record: HepG2 Attagene TRANS GAL4-LXRb reporter, mRNA. In outline:
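Transient transfection HepG2 (multiplexed RTUs, GAL4-UAS); NR-Gal4 chimera; 24 h exposure; RNA → RT-PCR → 6-FAM primer extension → HpaI → CE; increase vs DMSO.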

Records with an inconclusive call do not appear. The source made the active and inactive calls. Rule for the calls, unless noted: active = hit-call score of the fitted dose curve at least 0.9, where 1 is the maximum; inconclusive = response in the unintended direction; inactive = score below 0.9.

Chain of Nuclear receptor subfamily 4 group A member 2 (Homo sapiens) (P43354 whole entry, looked up, the tested form may be a part): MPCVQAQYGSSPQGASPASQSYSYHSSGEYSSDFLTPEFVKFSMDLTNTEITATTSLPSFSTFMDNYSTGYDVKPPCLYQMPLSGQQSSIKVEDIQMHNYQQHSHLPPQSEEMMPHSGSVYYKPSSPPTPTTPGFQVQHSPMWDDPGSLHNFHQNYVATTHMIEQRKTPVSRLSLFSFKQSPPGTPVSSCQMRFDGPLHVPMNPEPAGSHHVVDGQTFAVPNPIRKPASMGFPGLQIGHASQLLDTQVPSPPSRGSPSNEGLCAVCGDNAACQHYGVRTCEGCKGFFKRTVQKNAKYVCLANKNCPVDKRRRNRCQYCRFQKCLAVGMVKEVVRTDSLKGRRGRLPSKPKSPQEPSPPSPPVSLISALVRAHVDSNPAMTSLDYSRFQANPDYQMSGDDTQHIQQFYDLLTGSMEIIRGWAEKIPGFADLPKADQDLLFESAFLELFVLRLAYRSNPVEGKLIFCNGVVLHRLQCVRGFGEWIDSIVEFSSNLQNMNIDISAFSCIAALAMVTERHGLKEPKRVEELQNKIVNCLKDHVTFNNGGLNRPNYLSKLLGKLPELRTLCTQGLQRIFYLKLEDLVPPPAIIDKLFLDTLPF
Chain of Glucocorticoid receptor (Homo sapiens) (P04150 whole entry, looked up, the tested form may be a part): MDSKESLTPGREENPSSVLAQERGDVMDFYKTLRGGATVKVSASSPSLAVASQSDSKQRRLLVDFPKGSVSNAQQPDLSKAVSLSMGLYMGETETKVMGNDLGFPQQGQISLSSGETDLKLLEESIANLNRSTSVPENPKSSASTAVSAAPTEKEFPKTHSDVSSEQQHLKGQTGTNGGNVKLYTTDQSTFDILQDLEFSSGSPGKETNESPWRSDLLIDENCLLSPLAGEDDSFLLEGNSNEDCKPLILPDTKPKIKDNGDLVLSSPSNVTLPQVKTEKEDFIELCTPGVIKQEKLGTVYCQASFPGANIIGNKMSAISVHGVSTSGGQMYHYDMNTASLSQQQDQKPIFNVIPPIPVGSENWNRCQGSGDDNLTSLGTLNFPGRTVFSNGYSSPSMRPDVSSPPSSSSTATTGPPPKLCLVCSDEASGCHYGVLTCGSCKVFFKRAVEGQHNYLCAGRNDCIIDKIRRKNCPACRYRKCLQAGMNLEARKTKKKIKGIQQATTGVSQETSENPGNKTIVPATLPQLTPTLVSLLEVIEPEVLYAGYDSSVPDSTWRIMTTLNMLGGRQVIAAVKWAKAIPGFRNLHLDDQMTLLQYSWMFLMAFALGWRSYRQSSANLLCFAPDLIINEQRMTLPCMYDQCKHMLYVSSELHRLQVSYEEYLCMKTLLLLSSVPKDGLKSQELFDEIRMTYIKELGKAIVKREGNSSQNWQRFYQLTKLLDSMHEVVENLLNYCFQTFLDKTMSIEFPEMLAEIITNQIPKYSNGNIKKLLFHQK
Chain of Hepatocyte nuclear factor 4-alpha (Homo sapiens) (P41235 whole entry, looked up, the tested form may be a part): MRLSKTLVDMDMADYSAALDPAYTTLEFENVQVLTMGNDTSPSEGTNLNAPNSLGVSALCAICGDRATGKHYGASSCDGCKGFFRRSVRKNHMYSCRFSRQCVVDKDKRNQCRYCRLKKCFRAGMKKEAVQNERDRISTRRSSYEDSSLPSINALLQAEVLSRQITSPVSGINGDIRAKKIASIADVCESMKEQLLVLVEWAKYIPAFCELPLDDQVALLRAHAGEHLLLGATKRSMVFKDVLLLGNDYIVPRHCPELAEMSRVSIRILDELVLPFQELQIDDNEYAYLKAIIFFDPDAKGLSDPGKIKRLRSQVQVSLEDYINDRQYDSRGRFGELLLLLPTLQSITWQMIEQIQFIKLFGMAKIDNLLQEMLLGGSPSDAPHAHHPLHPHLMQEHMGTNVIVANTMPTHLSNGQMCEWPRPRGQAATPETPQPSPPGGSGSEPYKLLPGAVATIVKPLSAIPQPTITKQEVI
Chain of Estrogen-related receptor gamma (Homo sapiens) (P62508 whole entry, looked up, the tested form may be a part): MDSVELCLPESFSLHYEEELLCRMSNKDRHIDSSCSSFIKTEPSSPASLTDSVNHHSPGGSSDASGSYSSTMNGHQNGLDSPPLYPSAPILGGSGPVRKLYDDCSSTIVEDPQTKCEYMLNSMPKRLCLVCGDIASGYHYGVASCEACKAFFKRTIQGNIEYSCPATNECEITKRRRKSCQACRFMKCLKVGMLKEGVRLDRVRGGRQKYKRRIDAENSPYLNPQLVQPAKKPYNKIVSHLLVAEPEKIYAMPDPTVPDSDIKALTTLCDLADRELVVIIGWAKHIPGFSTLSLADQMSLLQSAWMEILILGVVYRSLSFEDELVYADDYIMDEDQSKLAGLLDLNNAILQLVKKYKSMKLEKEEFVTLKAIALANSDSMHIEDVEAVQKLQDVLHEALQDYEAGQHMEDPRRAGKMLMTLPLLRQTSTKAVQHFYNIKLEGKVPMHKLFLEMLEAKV
Chain of Transcriptional activator Myb (Homo sapiens) (P10242 whole entry, looked up): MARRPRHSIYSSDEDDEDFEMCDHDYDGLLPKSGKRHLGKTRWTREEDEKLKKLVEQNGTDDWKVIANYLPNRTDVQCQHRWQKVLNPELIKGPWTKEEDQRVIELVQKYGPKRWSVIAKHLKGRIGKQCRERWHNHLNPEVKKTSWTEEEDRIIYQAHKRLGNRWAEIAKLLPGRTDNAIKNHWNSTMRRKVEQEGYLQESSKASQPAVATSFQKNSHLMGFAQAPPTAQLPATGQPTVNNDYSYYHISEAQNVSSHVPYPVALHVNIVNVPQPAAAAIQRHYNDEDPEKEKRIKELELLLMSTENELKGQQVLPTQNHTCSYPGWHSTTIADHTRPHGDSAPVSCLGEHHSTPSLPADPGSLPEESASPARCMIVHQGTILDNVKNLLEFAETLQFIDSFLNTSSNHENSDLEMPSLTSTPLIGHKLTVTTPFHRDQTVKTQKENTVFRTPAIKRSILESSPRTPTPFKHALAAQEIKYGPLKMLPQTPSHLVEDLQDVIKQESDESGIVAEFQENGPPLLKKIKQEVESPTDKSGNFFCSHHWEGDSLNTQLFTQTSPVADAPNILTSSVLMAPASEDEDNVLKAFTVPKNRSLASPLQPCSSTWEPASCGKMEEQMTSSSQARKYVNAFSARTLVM
Chain of Oxysterols receptor LXR-alpha (Homo sapiens) (Q13133 whole entry, looked up, the tested form may be a part): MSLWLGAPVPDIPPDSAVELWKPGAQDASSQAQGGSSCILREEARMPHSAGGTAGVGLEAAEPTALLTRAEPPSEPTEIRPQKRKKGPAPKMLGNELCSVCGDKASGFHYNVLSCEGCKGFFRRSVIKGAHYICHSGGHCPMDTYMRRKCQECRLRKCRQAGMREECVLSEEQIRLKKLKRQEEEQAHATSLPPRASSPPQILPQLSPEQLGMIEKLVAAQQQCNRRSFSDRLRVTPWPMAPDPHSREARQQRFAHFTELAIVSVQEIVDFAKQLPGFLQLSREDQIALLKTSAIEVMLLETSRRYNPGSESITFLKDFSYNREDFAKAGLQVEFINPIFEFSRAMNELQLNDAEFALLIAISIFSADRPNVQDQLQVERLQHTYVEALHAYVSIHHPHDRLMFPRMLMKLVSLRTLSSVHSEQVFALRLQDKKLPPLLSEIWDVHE
Chain of Bile acid receptor (Homo sapiens) (Q96RI1 whole entry, looked up, the tested form may be a part): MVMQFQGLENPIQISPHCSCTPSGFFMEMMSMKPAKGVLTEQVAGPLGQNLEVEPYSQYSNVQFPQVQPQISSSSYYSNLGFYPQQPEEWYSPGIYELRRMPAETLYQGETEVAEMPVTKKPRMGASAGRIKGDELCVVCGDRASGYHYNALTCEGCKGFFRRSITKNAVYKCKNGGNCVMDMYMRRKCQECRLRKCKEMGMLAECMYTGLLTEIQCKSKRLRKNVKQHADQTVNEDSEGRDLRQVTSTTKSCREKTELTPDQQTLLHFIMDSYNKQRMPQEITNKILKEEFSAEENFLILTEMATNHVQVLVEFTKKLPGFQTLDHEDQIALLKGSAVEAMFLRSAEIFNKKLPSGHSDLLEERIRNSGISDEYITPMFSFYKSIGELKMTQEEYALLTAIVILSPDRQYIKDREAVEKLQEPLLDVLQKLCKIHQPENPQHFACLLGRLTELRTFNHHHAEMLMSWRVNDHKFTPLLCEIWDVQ
Chain of Oxysterols receptor LXR-beta (Homo sapiens) (P55055 whole entry, looked up, the tested form may be a part): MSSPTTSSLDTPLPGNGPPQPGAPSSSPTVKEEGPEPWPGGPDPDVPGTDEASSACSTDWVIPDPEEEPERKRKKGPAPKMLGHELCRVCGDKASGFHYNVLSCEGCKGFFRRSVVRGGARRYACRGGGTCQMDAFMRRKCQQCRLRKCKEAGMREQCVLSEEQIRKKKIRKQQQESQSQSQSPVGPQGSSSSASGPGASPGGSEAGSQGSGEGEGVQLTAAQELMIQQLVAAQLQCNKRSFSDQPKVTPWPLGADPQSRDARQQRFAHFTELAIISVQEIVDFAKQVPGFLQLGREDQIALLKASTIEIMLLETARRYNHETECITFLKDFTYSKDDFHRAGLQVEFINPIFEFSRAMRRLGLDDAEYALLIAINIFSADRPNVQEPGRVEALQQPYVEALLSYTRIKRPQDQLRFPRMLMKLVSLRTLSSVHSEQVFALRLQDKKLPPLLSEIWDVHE

For the compound `CC(C)(CO)C(O)C(=O)NCCCO` (stereo unspecified), the call in [1], in experiment [2], in experiment [3], in [4], in experiment [5] and in experiment [6] was inactive. In addition, the result in [7] was inactive.
As to `CC(=O)CCC=C(C)C`, the compound was classed as inactive in experiment [1], in [3] and in [7].
In the case of `N=C1C=CC(=C(c2ccc(N)cc2)c2ccc(N)cc2)C=C1`, the compound was called inactive in [1] and in experiment [8]. For the same compound, in experiment [4], the AC50 (usually the concentration at which the activity in the assay is half-maximal) is 129 µM (active).
On to `O=C(OCc1ccccc1)c1ccc(O)cc1`, for which the outcome in experiment [9], in [2], in experiment [3], in [5] and in experiment [7] was inactive.
`CCOc1ccc(NC(N)=O)cc1`: the outcome in experiment [9], in [2], in [3], in experiment [4], in experiment [8] and in [6] was inactive. The compound was classed as inactive in experiment [7].
In the case of `CCc1cccc(C)c1N(C(=O)CS(=O)(=O)O)C(C)COC` (stereo unspecified), the compound was called inactive in experiment [9], in [2], in experiment [3], in experiment [4], in experiment [5] and in [7].
Take `O=C(Nc1ccccc1)c1cc(Cl)ccc1O`: the outcome in experiment [9], in experiment [2], in [3], in [4] and in experiment [7] was inactive.
With `CC1(C)[C@@H]2CC[C@@]1(C)C(=O)C2`, the call in experiment [1], in experiment [8] and in [6] was inactive.
In the case of `CCCCCCCOC(=O)c1ccc(O)cc1`, the call in [9], in experiment [2], in experiment [10], in experiment [5], in [8] and in experiment [6] was inactive. The compound was classed as inactive in [7].
With `Nc1ncnc2nc[nH]c12`, the compound was classed as inactive in experiment [9], in experiment [2], in experiment [4] and in [7].
`CO[Si](C)(C)OC`: the compound was classed as inactive in experiment [1] and in [4]. Further, the half-maximal activity concentration (AC50) in [7] was 151 µM (active).
Take `O=C(O)CC(C(=O)O)S(=O)(=O)O` (stereo unspecified): the call in experiment [1] and in [7] was inactive.
With `CCCCCCCCCCCCc1ccc(O)cc1`, the result in experiment [9], in experiment [2], in [3], in experiment [5], in experiment [8] and in [6] was inactive. Further, the call in experiment [7] was inactive.
For `CC=CC(=O)OCC(C)C`, the result in experiment [9], in experiment [2], in experiment [4] and in experiment [5] was inactive.
`C=C(C)C(=O)OCC(O)COc1ccc(C(C)(C)c2ccc(OCC(O)COC(=O)C(=C)C)cc2)cc1` (stereo unspecified): the result in experiment [1], in experiment [4] and in experiment [8] was inactive. In addition, the AC50 was 27.4 µM (active) in [6] and 158 µM (active) in experiment [7].
